According to PubChem BioAssay (EPA / NIEHS):
Active and inactive are the calls of the source. How the source made its calls: active means hit-call score of the fitted dose curve at least 0.9, where 1 is the maximum; inactive means score below 0.9.

What follows are compounds tested on Macrophage colony-stimulating factor (MCSF), CSF1 (gene 1435) (assay: BSK_CASM3C_MCSF: BioMAP Diversity Plus: CASM3C Assay for Macrophage colony-stimulating factor (MCSF) Biomarker Activity (AID 2283044;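 further: M-CSF protein amount quantified by ELISA after 24 h exposure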)). Details: primary human coronary artery smooth muscle cells; actives raise or lower the signal.

Compound	outcome	AC50
Nc1ccc(Cl)cc1N	inactive	–
OCCCl	inactive	–
c1ccc2c(c1)-c1cccc3cccc-2c13	inactive	–
CCCCCCCCn1sccc1=O	–	10.8 µM (active)
c1ccc(C2CO2)cc1 (stereo not given)	inactive	–
CC(C)(C)OOC(C)(C)CCC(C)(C)OOC(C)(C)C	inactive	–
c1ccc2c(c1)oc1ccccc12	inactive	–
CN(C)c1ccc(C(=O)c2ccc(N(C)C)cc2)cc1	inactive	–
Oc1ccccc1Cl	inactive	–
Clc1ccccc1Cl	inactive	–
O=C(N[C@H](c1ccccc1)[C@@H]1CN2CCC1CC2)c1c(Cl)ccc(C(F)(F)F)c1Cl	inactive	–
ClCCOCCCl	inactive	–
Cc1ccc([N+](=O)[O-])cc1	inactive	–
CO[C@@H]1[C@H](OC(=O)NC(=O)CCl)CC[C@]2(CO2)[C@H]1[C@@]1(C)O[C@@H]1CC=C(C)C	inactive	–
Nc1ccc([N+](=O)[O-])cc1	inactive	–
Nc1ccc(Oc2ccc(N)cc2)cc1	inactive	–
CC(C)(O)c1cnn2c(-c3ccc(F)c(-c4c(F)cccc4C#N)c3)cnc2n1	inactive	–
OCCCBr	inactive	–
[O-][Cl+]O	inactive	–
C1=Cc2cccc3cccc1c23	inactive	–
CN(C)C(=O)Nc1ccc(Cl)cc1	inactive	–
ClC1=C(Cl)C2(Cl)C3C(Cl)C=CC3C1(Cl)C2(Cl)Cl (stereo not given)	–	30 µM (active)
Cc1ccc(N=C=O)cc1N=C=O	inactive	–
O=Cc1ccco1	inactive	–
CCCSC(=O)N(CCC)CCC	inactive	–
Clc1ccc(Cl)c(Cl)c1	inactive	–
CCC12COCN1COC2	inactive	–

What follows are compounds tested on Low-density lipoprotein receptor (LDLR), LDLR (gene 3949) (assay: BSK_CASM3C_LDLR: BioMAP Diversity Plus: CASM3C Assay for Low-density lipoprotein receptor (LDLR) Biomarker Activity (AID 2283045;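 further: LDLR protein level on the cell surface quantified by ELISA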)). Details: primary human coronary artery smooth muscle cells; actives raise or lower the signal.

Compound	outcome	AC50
O=C(O)C1C2CCC(O2)C1C(=O)O (stereo not given)	inactive	–
Nc1ccc(Cl)cc1N	inactive	–
OCCCl	inactive	–
c1ccc2c(c1)-c1cccc3cccc-2c13	inactive	–
CCCCCCCCn1sccc1=O	–	12.8 µM (active)
c1ccc(C2CO2)cc1 (stereo not given)	inactive	–
CC(C)(C)OOC(C)(C)CCC(C)(C)OOC(C)(C)C	inactive	–
c1ccc2c(c1)oc1ccccc12	inactive	–
CN(C)c1ccc(C(=O)c2ccc(N(C)C)cc2)cc1	inactive	–
Oc1ccccc1Cl	inactive	–
Clc1ccccc1Cl	inactive	–
O=C(N[C@H](c1ccccc1)[C@@H]1CN2CCC1CC2)c1c(Cl)ccc(C(F)(F)F)c1Cl	–	25 µM (active)
ClCCOCCCl	inactive	–
Cc1ccc([N+](=O)[O-])cc1	inactive	–
CO[C@@H]1[C@H](OC(=O)NC(=O)CCl)CC[C@]2(CO2)[C@H]1[C@@]1(C)O[C@@H]1CC=C(C)C	inactive	–
Nc1ccc([N+](=O)[O-])cc1	inactive	–
Nc1ccc(Oc2ccc(N)cc2)cc1	inactive	–
CC(C)(O)c1cnn2c(-c3ccc(F)c(-c4c(F)cccc4C#N)c3)cnc2n1	inactive	–
OCCCBr	inactive	–
[O-][Cl+]O	inactive	–
C1=Cc2cccc3cccc1c23	inactive	–
CN(C)C(=O)Nc1ccc(Cl)cc1	inactive	–
ClC1=C(Cl)C2(Cl)C3C(Cl)C=CC3C1(Cl)C2(Cl)Cl (stereo not given)	–	31.8 µM (active)
Cc1ccc(N=C=O)cc1N=C=O	inactive	–
O=Cc1ccco1	inactive	–
CCCSC(=O)N(CCC)CCC	inactive	–
Clc1ccc(Cl)c(Cl)c1	inactive	–
CCC12COCN1COC2	inactive	–
